Laboratory results as given in PubChem BioAssay (NCATS).
Values joined by “and” are separate entries in the source; they are usually repeats but may differ in a detail not shown here. Equal entries are not always repeated. Records with an inconclusive call do not appear. Values without a mark were called inactive. Active and inactive are the calls of the source. Calls come from the whole dose curve; as a rule, active = well fitted inhibition curve with a large enough effect; inconclusive = small, poorly fitted or top-dose-only effect; inactive = flat fitted curve, though single readings scatter.

Test: Primary qHTS for inhibitors of nuclear receptor binding SET domain protein 2 (NSD2) in an isogenic RCH-ACV NSD2 p.E1099K mutant (9B) (AID 1645876); note: nearly all actives have a fitted effect of over 70% in size
Details: RCH-ACV (leukaemia line) NSD2 E1099K (9B) viability, CellTiter-Glo, 72 h; series mostly up to 44.9 µM; activity change, negative = viability loss: at the top concentration
% is set by controls: 0 for no effect and ±100 for the full control effect; potency is the fitted concentration of half-maximal effect.

Compound | Potency | activity change, negative = viability loss [%] | outcome
COc1ccc(-n2nc(CCC(=O)N(C)O)cc2-c2ccc(Cl)cc2)cc1 | 8.41 µM (active) | – | –
CC(=O)N[C@@H](CCC(N)=O)C(=O)O | – | 9.5 | –
Cc1cc(=O)oc2cc(O[C@@H]3SC[C@@H](O)[C@H](O)[C@H]3O)ccc12 | – | 4.05 | –
COc1cc2c(cc1OC)CN(C(=O)[C@H](C)N[C@@H](CCc1ccccc1)C(=O)O)[C@H](C(=O)O)C2 | – | 8.34 | –
O=C(O)c1[nH]n(-c2ccc(S(=O)(=O)O)cc2)c(=O)c1N=Nc1ccc(S(=O)(=O)O)cc1 | – | -1.79 | –
CC1CC(=O)NN=C1c1ccc(NCC(C)(C)NCC(O)COc2cc(Cl)ccc2C#N)cc1 (stereo not given) | – | -11.9 | –
CC(=O)c1cc2ccccc2s1 | – | -13.2 | –
CC(COc1ccccc1)NN (stereo not given) | – | -10.2 | –
CCCCCCCCCCCCCCCCCCN(C)C | – | 0.366 | –
C[C@@H]1CCC[C@H](C)N1CCCC(O)(c1ccccc1)c1ccccn1 (stereo not given in full) | – | -11.4 | –
CCO[C@H](Cc1ccc(OCCc2ccc(OS(C)(=O)=O)cc2)cc1)C(=O)O | – | 5.51 | –
C=C(C)C(=O)OCC(O)CO (stereo not given) | – | -1.39 | –
CC(=O)Nc1c(I)c(NC(C)=O)c(I)c(C(=O)O)c1I | – | – | inactive
CCCCN(CCCC)C(C(N)=O)c1ccc(OC)cc1 (stereo not given) | – | – | inactive
CCN1CCN(C(=O)N[C@@H](C(=O)N[C@@H]2C(=O)N3[C@@H]2SC(C)(C)[C@H]3C(=O)O)c2ccccc2)C(=O)C1=O | – | – | inactive
Cc1cccc(C)c1NC(=O)c1ccc(N)cc1 | – | 8.13 | –
CC(C)=CCNc1ncnc2c1ncn2[C@@H]1O[C@H](CO)[C@@H](O)[C@H]1O | 1.68 µM (active) | – | –
CC(C)=CCC/C(C)=C/CC/C(C)=C/CCC(=O)OC/C=C(\C)CCC=C(C)C | – | 8.73 | –
CCOC(=O)C(=O)c1csc(NC=O)n1 | – | -1.17 | –
CN1C(=O)CC(C)(c2ccccc2)C1=O (stereo not given) | – | -7.97 | –

Compound | Potency | activity change, negative = viability loss [%] | outcome
CCOc1ccc(NS(=O)(=O)c2ccc(N)cc2)nn1 | – | 9.7 | –
CC(=O)Oc1ccc(C2(c3ccc(OC(C)=O)cc3)Oc3ccccc3NC2=O)cc1 | 8.17 µM (active) | – | –
O=C(Oc1ccccc1)c1ccccc1O | – | – | inactive
CCCOc1ccc2c(c1)CC[C@@H]1[C@@H]2CC[C@]2(C)C(OC)CC[C@@H]12 (stereo not given in full) | – | – | inactive
O=P(O)(O)OCC(O)CO (stereo not given) | – | – | inactive
O=[N+]([O-])c1ccc(O)c2ncccc12 | 1.88 µM (active) and 6.61 µM (active) | – | –
COC(=O)c1ccc(NC(C)=O)cc1OC | – | 0.594 | –
Nc1ccc(O)cc1 | – | 2.07 | –
COc1cc(C(=O)NC2CCCNC2)cc(OC)c1OC (stereo not given) | – | -2.11 | –
CN(C)CCN(Cc1ccsc1)c1ccccn1 | – | -7.76 | –
CCCCC(O)/C=C(C)/C=C/C=C/C(=O)N1CCCC1=O (stereo not given) | – | 4.81 | –
CCOc1ccccc1OCC1CNCCO1 (stereo not given) | – | – | inactive
CCS(=O)(=O)c1ccc(OC)c(C(=O)OC)c1 | – | 5.13 | –
CN1C(CSCC(F)(F)F)Nc2cc(Cl)c(S(N)(=O)=O)cc2S1(=O)=O (stereo not given) | – | -15.1 | –
Cc1cc2nc3ccc(=[N+](C)C)cc-3sc2cc1N | 1.33 µM (active) | – | –
N#CC1(c2ccc(F)cc2)CCC(=O)CC1 | – | -9.91 | –
O=C1CC2(CCCC2)CC(=O)N1CCNCC1COc2ccccc2O1 (stereo not given) | – | -10.3 | –
COc1ccc(/C(C)=C/C(=O)O)c(OC)c1 | – | – | inactive
CC(C)CCCC(C)NCCC(C)C (stereo not given) | – | -2.31 | –
Cc1ccccc1C(=O)N1CC/C(=N\OS(=O)(=O)O)c2ccc(Cl)cc21 | – | 8.85 | –
